# Source: the supplement of paper PMC3334620
# Whole data set: some 33,000 sequences, median “E-score (-0.5 to 0.5)” near -0.017, cut for the highest 2% near 0.3. Only a selection was taken, and the highest values are over-represented in it overall.
# Molecular target: T1, Sut1 (UniProt P53032)
# T1 sequence: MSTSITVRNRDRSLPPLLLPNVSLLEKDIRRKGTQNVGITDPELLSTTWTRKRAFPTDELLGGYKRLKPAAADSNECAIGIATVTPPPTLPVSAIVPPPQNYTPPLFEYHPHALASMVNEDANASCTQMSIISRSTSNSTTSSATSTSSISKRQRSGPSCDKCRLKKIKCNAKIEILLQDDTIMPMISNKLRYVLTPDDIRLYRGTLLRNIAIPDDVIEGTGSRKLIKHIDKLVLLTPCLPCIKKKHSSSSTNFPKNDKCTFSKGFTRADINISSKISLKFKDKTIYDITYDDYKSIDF
# Assay: PBM E-score (8-mer binding enrichment) (E-score (-0.5 to 0.5)); higher = stronger / more preferred TF binding
# Conditions: protein concentration: 200 nM; construct: GST-full length
# In short: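 PURExpress in vitro transcription/translation supplied GST-tagged yeast transcription factors, either full-length or DNA-binding domain. Applied at about 100-200 nM to universal all-10-mer Agilent arrays double-stranded by primer extension, the bound protein was detected with fluorescent anti-GST. E-scores, modified Wilcoxon-Mann-Whitney statistics, were given by the Universal PBM Analysis Suite to ungapped eight-base words pooled with their reverse complements after masliner normalisation.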
row,Sequence,PBM E-score
1,ACTTTGCG,0.0957
2,TGGAGAAA,-0.00929
3,AGGATGCG,-0.116
4,CAACGGTC,-0.0872
5,CTCTTAAC,0.042
6,ACACAGAT,0.00624
7,CAGGTCCA,-0.231
8,AGAAATGC,0.048
9,CCGAGTAG,0.112
10,AAGTTCTA,0.0927
11,AACGGACC,0.191
12,ATACTGGG,-0.138
13,CGGAATAA,0.306
14,CATCGGCG,-0.137
15,GAATTTAC,0.0497
16,CAGGTTGC,-0.135
17,AAAAATTA,0.228
18,CCGGAAGG,0.169
19,CGGAGCGA,0.325
20,CGAGTCCA,-0.139
21,GTAATCGA,0.0961
22,GAGTCCGA,0.476
23,CGTTGCGC,-0.153
24,ACACTCCG,0.438
25,GGCACTCA,-0.374

row,Sequence,PBM E-score
1,CGTTCGGC,-0.0654
2,TACTAAAA,0.207
3,AATATTAG,0.192
4,CCCTACCG,-0.233
5,GCATCGGC,-0.241
6,ACGCGGAA,0.112
7,AGATATAT,0.301
8,GACTACGA,0.0667
9,ACGGACAG,-0.0929
10,CAATATAA,0.308
11,GGAGTAGA,0.318
12,CAGGTCCC,-0.182
13,GTCTCGGA,0.316
14,ACAAGCAG,0.0716
15,GGAGTTTA,0.396
16,CGCTAGTA,0.101
17,CATTATAA,0.126
18,ATTGTCCC,-0.108
19,AGCTCCGG,0.466
20,AATTAATA,0.327
21,TAGCATCA,-0.0462
22,CAAGTCAC,-0.0175
23,GTCCGGTA,0.373
24,TCTAATAA,0.173
25,CAAAATTG,0.0231

row,Sequence,PBM E-score
1,ATAAAGAT,0.328
2,GGTCGGAC,0.259
3,ACGCCGCT,-0.0911
4,CACTAATA,0.213
5,CCCGGGCA,-0.229
6,ACTACAAG,0.0409
7,AGCCCGGA,0.341
8,TTCCGCAA,0.166
9,AAGTCCAT,0.0246
10,GGAATGAA,0.166
11,ACGGAGAA,0.362
12,ATCCGGTC,-0.00108
13,GCATACAA,0.0888
14,ATACTGGA,0.122
15,CATGTGAC,-0.0811
16,ACTCCTAT,0.0886
17,GCTCTACA,-0.121
18,CTTACTAC,0.0954
19,AACGGATA,0.285
20,GTCCGCTA,0.258
21,TGGCGACA,-0.207
22,AACTAAAA,0.31
23,AAATGATT,0.311
24,GAAAGTCA,0.049
25,CCGACAAA,0.313

row,Sequence,PBM E-score
1,ATGAACTA,0.216
2,CGAGAGCC,-0.161
3,CTTCGGAC,0.405
4,GGAAGTCC,0.159
5,CACAGCAC,-0.205
6,AAGCGCGC,0.105
7,CTTCGCAA,-0.0605
8,CATAAGGA,-0.134
9,GGTTATGA,-0.00868
10,AACTAATA,0.324
11,CACGGAGG,0.0312
12,GGGAGAAC,-0.0542
13,AACGGACT,0.444
14,TAAACGGA,0.321
15,CCAAGTTC,-0.107
16,GGCTCCCC,-0.226
17,CGGACAAC,0.309
18,CACCGTAC,0.0478
19,ATAATTAA,0.314
20,ATACTATC,0.202
21,AGGAGATC,0.0207
22,ATCGGATC,-0.00393
23,AAGGCCAG,-0.00339
24,TCCCCGAA,0.228
25,GCAACTCA,0.0595

row,Sequence,PBM E-score
1,ACCAAAGG,-0.0819
2,ACCGATAA,0.18
3,GATCGGAA,0.159
4,CCGGACCA,0.241
5,CTAACGGA,0.305
6,CAGTTGTA,0.00162
7,GCCGAACA,0.126
8,ATGCCGGG,-0.0609
9,CATCTGAC,-0.163
10,CCCTCCGG,0.00905
11,AGGGGCCC,-0.217
12,AAAACTAT,0.231
13,GAATTCAC,0.0262
14,AGCTATAG,-0.136
15,CCGTCCGA,0.0411
16,ATATAACA,0.309
17,CTCCCGGA,0.232
18,TGTCAGAA,-0.0161
19,CGTCAACG,0.0766
20,CATGTCCC,-0.1
21,GATACTAA,0.141
22,ATCACGGC,0.0173
23,AGTAATAG,0.063
24,CGAGTCCC,0.014
25,CACTCCAA,0.0306

row,Sequence,PBM E-score
1,CCGGAATA,0.294
2,AAATATGT,0.317
3,CAAGCCAA,-0.059
4,GTCACGAC,-0.0628
5,CGGAGACG,0.204
6,ATCCGCAG,0.0529
7,GGTCCGAC,0.24
8,AGGATTTG,0.0444
9,CTTTAAAC,0.105
10,TGAGTTAA,-0.00085
11,CTCTATAA,0.186
12,GGGACAAC,-0.231
13,AAGAAATA,0.177
14,AGGTCCGA,0.457
15,GGTCCAAA,-0.168
16,AATTATAA,0.335
17,AAGCCAGG,-0.253
18,CGCCCTTC,-0.0609
19,TAACTCCA,0.143
20,CGTTCACA,0.0405
21,AACTCCCC,-0.0339
22,GCGGACCA,0.175
23,CATGAGCC,-0.195
24,ACTCCTAG,-0.0737
25,GTTCCCTA,-0.238

row,Sequence,PBM E-score
1,CCCCGGCA,0.0139
2,CAACGGAG,0.399
3,CGGGAGCA,-0.0121
4,ATGTCCGG,0.451
5,CACAGTAC,-0.0582
6,CCCTCAAA,-0.0431
7,GCGGCCGA,-0.139
8,CGGAGCTA,0.385
9,GACTCCAA,-0.0971
10,TTACGTAA,-0.0108
11,CGCTCCGA,0.317
12,CCACGGAA,0.178
13,ATAGTCCA,0.0136
14,ATTCCGTA,0.296
15,CAGTCCCG,-0.0578
16,GAACCGGC,-0.0738
17,ATACGGAC,0.374
18,AATTGGAT,0.131
19,GTCATAGA,-0.0539
20,AAGCAGAG,-0.037
21,GCATTATA,0.118
22,GGTTCGGA,0.423
23,CACGGAGA,0.355
24,CCCGGAGG,0.0148
